The assay is described as follows: NCI Yeast Anticancer Drug Screen. Data for the sgs1 strain (AID 173).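 Further: 0% = growth of vehicle-only control cultures.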 The following applies: S. cerevisiae sgs1 mutant, active compounds read high. How it is done: Growth inhibition of yeast strains with defined genetic alterations is measured as a screen for potential anti-cancer activity. Selected strains with alterations in DNA damage repair or cell cycle control were exposed to compounds and growth inhibition was measured relative to vehicle treated controls. The strain used in this assay is sgs1

The panel holds about 79,000 compounds, 15% with a hit somewhere; the sample as a whole holds those more often. Unmarked numbers belong to inactive results. Active and inactive are the calls of the source. No stated cut-off is given here; in the data, active means growth inhibition above about 70%; inactive means the rest.

`CCC#CCCCOC(=O)c1cc([N+](=O)[O-])cc([N+](=O)[O-])c1`: the growth inhibition is -1% (at 1.2 µM); 3% (at 3.7 µM); 23% (at 11.0 µM); 98% (active) (at 33.0 µM); 99% (active) (at 100.0 µM).

On to `O=C(CCCN1CCC2(CC1)CC(=O)N(N1CCCCCC1)C2=O)c1ccc(F)cc1`, for which the growth inhibition is 43% (at 1.2 µM); 45% (at 3.7 µM); 65% (at 11.0 µM); 73% (active) (at 33.0 µM); 77% (active) (at 100.0 µM).

For the compound `Fc1ccc(NC(=S)SCc2ccc(Cl)c(Cl)c2)cc1F`, the growth inhibition is, setting by setting: (at 1.2 µM) -5%; (at 3.7 µM) -1%; (at 11.0 µM) 44%; (at 33.0 µM) 99% (active); (at 100.0 µM) 97% (active).

With `CCS(=O)(=O)c1ccc(/C=C/C=N/NC(=S)NCC(C)C)cc1`, the growth inhibition is -4% (at 1.2 µM); 1% (at 3.7 µM); -24% (at 11.0 µM); 1% (at 33.0 µM); 48% (at 100.0 µM).

Take `CCCCCCCCCC/C=C\C(=O)O`: the growth inhibition by setting is: (at 1.2 µM) -7%; (at 3.7 µM) -5%; (at 11.0 µM) -9%; (at 33.0 µM) 19%; (at 100.0 µM) 98% (active).

As for `N#Cc1c(N)[nH]c2ccc(Sc3ccccc3)cc12`, the growth inhibition (at 1.2 µM) is -3%; the growth inhibition (at 3.7 µM) is 5%; the growth inhibition (at 11.0 µM) was 23%; the growth inhibition (at 33.0 µM) is 95% (active); the growth inhibition (at 100.0 µM) is 97% (active).

As to `Oc1c(Br)cc(Br)cc1C1CCCCC1`, the growth inhibition is -25% (at 1.2 µM); -16% (at 3.7 µM); 10% (at 11.0 µM); 95% (active) (at 33.0 µM); 97% (active) (at 100.0 µM).

Take `O=C([O][Sn]([O]C(=O)c1ccccc1)([c]1ccccc1)[c]1ccccc1)c1ccccc1`: the growth inhibition is 28% (at 1.2 µM); 26% (at 3.7 µM); 30% (at 11.0 µM); 45% (at 33.0 µM); 84% (active) (at 100.0 µM).

Source of the values: PubChem BioAssay (NCI).
